RGS12 GoLoco inh = blocks human Gai1 binding to RGS12 GoLoco peptide, red readout. P63096. Gai1:RGS12 GoLoco peptide FP, rhodamine, 10 min. 0.44% of 230,000 active. Potency, µM (highest dose often 61.6 µM), usual class: inhibitors; active = well fitted inhibition curve with a large enough effect, not every such curve was filed as active; inactive = no such curve, though single readings can be large or run the other way; also: nearly all actives have a fitted effect of over 30% in size
Menin MLL FP TR = inhibitors of human menin-MLL interaction, mutant MLL peptide. O00255. Menin + Texas Red MLL mutant peptide, fluorescence polarization. Potency, µM (series often up to 61.6 µM), actives largely listed as inhibitors. 0.23% of 270,000 active; active = well fitted inhibition curve with a large enough effect in the polarisation, with a control signal flat, not every such curve was filed as active; inconclusive = small, poorly fitted or top-dose-only effect, or effect the other way, or a change in a side signal; inactive = no such curve, though single readings can be large or run the other way; the % refers to the polarisation
Menin MLL FP FL = displaces fluorescein MLL peptide from human menin; 290,000 tested, under 10 active; FP activity change, % at 61.4 µM; Fluorescence polarization, fluorescein-MLL peptide displacement from menin; active = well fitted curve in the direction sought with a large enough effect in the polarisation, not every such curve was filed as active; inconclusive = small, poorly fitted or top-dose-only effect, or effect the other way, or a change in a side signal; inactive = no such curve, though single readings can be large or run the other way; the % refers to the polarisation
TRb-SRC2 inh = TRbeta-SRC2 interaction inhibition; P10828; TRbeta-SRC2 peptide binding, fluorescence polarization; receptor liganded with 1 µM T3; Potency, µM (highest dose often 106 µM), actives largely listed as inhibitors; 0.065% of 280,000 active; AID 1469; active = well fitted inhibition curve with a large enough effect; inconclusive = small, poorly fitted or top-dose-only effect, or effect the other way; also: nearly all actives have a fitted effect of over 50% in size
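Compounds were added to 0.6 uM TRb ligand-binding domain and 20 nM Texas Red-labeled SRC2 peptide in Tris buffer containing 1 uM T3, incubated 5 hr at ambient temperature, then read by fluorescence polarization.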
TexasRed fluor = alters Texas Red total fluorescence, flagging assay interference; TRb/SRC2 Texas Red total fluorescence interference; Potency, µM (highest dose often 106 µM); 0.29% of 280,000 active; active = well fitted curve in either direction with a large enough effect; inconclusive = small, poorly fitted or top-dose-only effect
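Human TRb ligand-binding domain at 0.6 uM with 20 nM Texas Red SRC2 peptide in Tris buffer containing 1 uM T3 and 5% DMSO, incubated with compound 5 h at ambient temperature. Total fluorescence (555/632 nm) calculated as parallel + 2 × perpendicular.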
CXXC DNA block = blocks binding of human MLL CXXC domain to DNA. MLL-CXXC / FITC-HOXA9 DNA fluorescence polarization. Potency, µM (doses to about 115 µM), hits mostly inhibitors. 0.037% of 290,000 active. AID 2662; active = well fitted inhibition curve with a large enough effect in the polarisation, with a control signal flat, not every such curve was filed as active; inconclusive = small, poorly fitted or top-dose-only effect, or effect the other way, or a change in a side signal; inactive = no such curve, though single readings can be large or run the other way; the % refers to the polarisation
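Steps: dispense CXXC domain solution (7 uM) → pin compounds or unlabeled HOX-A9 DNA control → 5 min ambient → add FLSN-HOX-A9 solution (50 nM) → spin → 30 min ambient → fluorescence polarization. Tris pH 7.5/NaCl/DTT/BSA buffer.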
Each line names hits and unclear results; the compound was inactive in the other large screens; ! = repeats disagree; [ ] = another dose, or the depositor's remark. Hits are enriched below; roughly 0.5% of the tested compounds scored in any of these assays.

COc1ccc(C(=O)O)cc1OC	RGS12 GoLoco inh 32µM (no result: CXXC DNA block)
O=C(O)c1cccc2c1NC(C(=O)O)C1CC(Sc3ccccc3[N+](=O)[O-])C(Cl)C21 (configuration not stated)	Menin MLL FP TR 22µM, TexasRed fluor inconclusive
Cc1ccc(N2C(=O)NC(=O)/C(=C/c3cnc(-c4ccccc4)nc3)C2=O)cc1C	Menin MLL FP FL inconclusive
CC(C)[C@H]1C(=O)N2CCC[C@H]2[C@]2(O)O[C@](NC(=O)[C@@H]3C=C4c5cccc6[nH]cc(c56)C[C@H]4N(C)C3)(C(C)C)C(=O)N12	RGS12 GoLoco inh 11µM, Menin MLL FP TR inconclusive, Menin MLL FP FL inconclusive, CXXC DNA block inconclusive
CN(C)C(=O)OCc1n(C)cc[n+]1C	none
COc1cc2c(cc1OC)-c1c(OC)c(OC)cc3c1C(C2)N(C)CC3 (configuration not stated)	none
Cc1cccc(N2C(=O)NC(=O)/C(=C\c3cnc(-c4ccccc4)nc3)C2=O)c1	Menin MLL FP TR inconclusive, Menin MLL FP FL inconclusive, TexasRed fluor 1.3µM[quencher]
Clc1ccc([C@]2(Cn3cncn3)C[C@@H](Br)CO2)c(Cl)c1	none (no result: RGS12 GoLoco inh, Menin MLL FP TR, Menin MLL FP FL, CXXC DNA block)
CN1C[C@H](CO)C=C2c3cccc4[nH]cc(c34)C[C@H]21	RGS12 GoLoco inh 13µM
O=C1C=CC(=O)c2c(O)cccc21	Menin MLL FP TR inconclusive, Menin MLL FP FL inconclusive, TRb-SRC2 inh inconclusive, TexasRed fluor 8.9µM[quencher] (no result: CXXC DNA block)
CCOP(=S)(OCC)Oc1ccc(S(C)=O)cc1 (configuration not stated)	none (no result: RGS12 GoLoco inh, Menin MLL FP TR, Menin MLL FP FL, CXXC DNA block)
CCC(C)(NC(=O)c1cc(Cl)c(C)c(Cl)c1)C(=O)CCl (configuration not stated)	none (no result: RGS12 GoLoco inh, Menin MLL FP TR, Menin MLL FP FL, CXXC DNA block)
COCC(=O)N(c1c(C)cccc1C)N1CCOC1=O	none (no result: RGS12 GoLoco inh, Menin MLL FP TR, Menin MLL FP FL, CXXC DNA block)
COc1nn(C(=O)NS(=O)(=O)c2ccccc2OC(F)(F)F)c(=O)n1C	none (no result: RGS12 GoLoco inh, Menin MLL FP TR, Menin MLL FP FL, CXXC DNA block)
COc1cc2c(cc1OC)-c1c(O)c(OC)cc3c1[C@H](C2)N(C)CC3	RGS12 GoLoco inh 11µM, Menin MLL FP TR inconclusive, Menin MLL FP FL inconclusive, TRb-SRC2 inh 40µM, TexasRed fluor inconclusive (no result: CXXC DNA block)
CC1=NCCc2c1[nH]c1cc(O)ccc21	RGS12 GoLoco inh 28µM!, Menin MLL FP FL inconclusive (no result: CXXC DNA block)
CCCCOCCCn1c(N)c(C(=O)OCCOC)c2nc3ccccc3nc21	Menin MLL FP TR 28µM
CN1C(=O)N(C)C(=O)C(CCc2ccncc2)(CCc2ccncc2)C1=O	none
CNC(=O)OCCc1n(C)cc[n+]1C	RGS12 GoLoco inh 1.6µM
CC[n+]1c(-c2ccccc2)c2cc(N)ccc2c2ccc(N)cc21	RGS12 GoLoco inh 5.6µM, TRb-SRC2 inh 35µM!, TexasRed fluor 45µM![fluorescent], CXXC DNA block inconclusive (no result: Menin MLL FP TR, Menin MLL FP FL)
CCCOc1nn(C(=O)NS(=O)(=O)c2ccccc2C(=O)OC)c(=O)n1C	none (no result: RGS12 GoLoco inh, Menin MLL FP TR, Menin MLL FP FL, CXXC DNA block)
CC(C)C1C(=O)N2CCCC2[C@]2(O)O[C@@](NC(=O)[C@@H]3C=C4c5cccc6[nH]cc(c56)C[C@H]4N(C)C3)(C(C)C)C(=O)N12 (some centres not stated)	Menin MLL FP FL inconclusive (no result: CXXC DNA block)
O=C1C=Cc2ccccc2C1=O	Menin MLL FP TR inconclusive, Menin MLL FP FL inconclusive, TRb-SRC2 inh inconclusive, TexasRed fluor inconclusive
O=[N+]([O-])Nc1nccn1Cc1ccc(Cl)nc1	none (no result: RGS12 GoLoco inh, Menin MLL FP TR, Menin MLL FP FL, CXXC DNA block)
C[CH2][Hg][S]c1ccccc1C(=O)O	RGS12 GoLoco inh 28µM
N#CC(CCc1ccc(Cl)cc1)(Cn1cncn1)c1ccccc1 (configuration not stated)	none (no result: RGS12 GoLoco inh, Menin MLL FP TR, Menin MLL FP FL, CXXC DNA block)
CCOP(=O)(O)C(N)=O	none (no result: RGS12 GoLoco inh, Menin MLL FP TR, Menin MLL FP FL, CXXC DNA block)
CCOP(=S)(OCC)SCn1nnc2ccccc2c1=O	none (no result: RGS12 GoLoco inh, Menin MLL FP TR, Menin MLL FP FL, CXXC DNA block)
CCCCCCC[n+]1ccc(-c2cc[n+](CCCCCCC)cc2)cc1	RGS12 GoLoco inh 7.9µM!, Menin MLL FP FL inconclusive
CC(=O)[C@@]1(O)CC[C@H]2[C@@H]3CC=C4C[C@@H](O)CC[C@]4(C)[C@H]3CC[C@@]21C	none
Clc1cccc(N2CCNCC2)c1	TRb-SRC2 inh 8.9µM!, TexasRed fluor 28µM![fluorescent]
O=C(OC1CCN(CCCl)CC1)C(c1ccccc1)c1ccccc1	Menin MLL FP TR inconclusive, TRb-SRC2 inh 35µM
c1cc(CCN2CCCC2)ccn1	RGS12 GoLoco inh 7.1µM (no result: Menin MLL FP TR)
CNC(=O)O/N=C/C(C)(C)S(C)(=O)=O	none (no result: RGS12 GoLoco inh, Menin MLL FP TR, Menin MLL FP FL, CXXC DNA block)
CN1C[C@@H](CO)C=C2c3cccc4[nH]cc(c34)CC21 (some centres not stated)	Menin MLL FP FL inconclusive (no result: CXXC DNA block)
